Data on 6 molecules can be found in PubChem BioAssay.

Experiment [1] is described as follows: optical density shifts of acrAB sulA E. coli – strain DRC41, OD650, 48 h, E. coli filamentation inducer project, primary screen (AID 1152).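 Also: E. coli MC1000 strain DRC41 lacking acrAB efflux pump and sulA.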 Conditions: higher = more signal, called active from +8 up or from −8 down.
Experiment [2] can be described thus: probe aLefty1 binding on compound microarray – biochemical, small-molecule microarray, 635/667 nm fluorescence, primary screen (AID 1153).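 Also: score merges spot fluorescence with signal-to-noise ratio from the scanned slide images.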 Conditions: higher = more signal.
Experiment [3] is described as follows: plasmodial surface anion channel blockers, osmotic lysis – cell-based, P. falciparum Indochina, OD700, 1 h, primary screen (AID 1154). The note with it: P. falciparum Indochina infected RBC osmotic lysis, higher = more signal, called active from +8 up or from −8 down.
Experiment [4] can be described thus: plasmodial surface anion channel blockers, osmotic lysis – cell-based, P. falciparum Indochina, OD700, 2 h, primary screen (AID 1155).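 Also: lysis reports solute entry through the parasite surface anion channel PSAC.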 The note with it: P. falciparum Indochina infected erythrocytes, higher = more signal, called active from +8 up or from −8 down.
Experiment [5] is described as follows: changes in parasitized red cell lysis, either direction – P. falciparum Indochina, OD700, 3 h, PSAC antagonist project, primary screen (AID 1156). Conditions: P. falciparum-infected erythrocytes, osmotic lysis, higher = more signal, called active from +8 up or from −8 down.
The nature of experiment [6]: plasmodial surface anion channel blockers, osmotic lysis – cell-based, P. falciparum Indochina, OD700, 18 h, primary screen (AID 1157). Conditions: P. falciparum Indochina infected erythrocytes, osmotic lysis OD700, 18 h; higher = more signal, called active from +8 up or from −8 down.
The nature of experiment [7]: S6 kinase pathway phospho-S6 level changes – cell-based, A549, cytoblot, luminescence, serum-stimulated, primary screen (AID 1158).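 Also: serum-stimulated A549 lung adenocarcinoma cells; signal is phosphorylated S6 detected by cytoblot immunostaining with HRP secondary.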 Conditions: 5 h, higher = more signal.
In experiment [8] the target is NADPH oxidase 2 (Homo sapiens) (UniProt P04839). In words: compounds shifting NOX2 Amplex Red fluorescence – cell-based, HEK293-NOX2, PMA-stimulated, NOX inhibitor project, primary screen (AID 1159). Also: test concentration not given here. Conditions: 45 min, higher = more signal, called active from +8 up or from −8 down.
The target in experiment [9] is NADPH oxidase 4 (Homo sapiens) (UniProt Q9NPH5). In words: compounds shifting NOX4 Amplex Red fluorescence – cell-based, HEK293-NOX4, tetracycline-induced, NOX inhibitor project, primary screen (AID 1160). Conditions: HEK293-NOX4, Amplex Red H2O2 fluorescence, 45 min; higher = more signal, called active from +8 up or from −8 down.
In experiment [10] the target is NADPH oxidase 5 (Homo sapiens) (UniProt Q96PH1). Nature of the experiment: compounds shifting NOX5 Amplex Red fluorescence – cell-based, HEK293-NOX5, NOX inhibitor project, primary screen (AID 1161). The note with it: HEK293-NOX5, ionomycin, 45 min, higher = more signal.
Experiment [11] is described as follows: compound effects on lung adenocarcinoma cell viability – A549, calcein-AM fluorescence, 48 h, basal, profiling panel (AID 1162). Also: test concentration not given here. The note with it: higher = more signal.
A short description of experiment [12]: compound effects on differentiated 3T3-L1 adipocyte viability – cell-based, 3T3-L1 adipocytes, calcein-AM fluorescence, 48 h, basal, profiling panel (AID 1163). Also: test concentration not given here. Conditions: 3T3-L1 adipocytes viability, higher = more signal.
Experiment [13] can be described thus: compound effects on hepatocellular carcinoma cell viability – HepG2, calcein-AM fluorescence, 48 h, basal, profiling panel (AID 1164). Also: test concentration not given here. The note with it: higher = more signal.
A short description of experiment [14]: compound effects on multiple myeloma cell viability – MM1S, calcein-AM fluorescence, 48 h, basal, profiling panel (AID 1165).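 Also: viability of MM1S multiple myeloma cells under basal unstimulated conditions; test concentration not given here.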 The note with it: higher = more signal.
A short description of experiment [15]: calcein-AM signal in unstimulated myeloma cells – cell-based, calcein-AM fluorescence, 48 h, PK04 Diversity Set, profiling panel (AID 1166).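 Also: cells grown under basal conditions without added stimulus; test concentration not given here.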 Conditions: RPMI8226 myeloma viability, higher = more signal.
Experiment [16] in a line: JC-1 mitochondrial signal, unstimulated HepG2 cells – cell-based, JC-1 fluorescence, 24 h, 100 nL compound, profiling panel (AID 1167). Also: test concentration not given here. Conditions: HepG2 mitochondrial potential, higher = more signal.
Experiment [17] can be described thus: JC-1 mitochondrial signal, unstimulated adipocytes – cell-based, JC-1 fluorescence, 3T3-L1 adipocytes, 24 h, 100 nL compound, profiling panel (AID 1168). Also: test concentration not given here. Conditions: JC-1 mitochondrial fluorescence, higher = more signal, called active from +8 up or from −8 down.
Experiment [18] in a line: JC-1 mitochondrial signal, unstimulated myeloma cells – cell-based, JC-1 fluorescence, RPMI8226, 24 h, 100 nL compound, profiling panel (AID 1169). Also: test concentration not given here. The note with it: JC-1 mitochondrial potential fluorescence, higher = more signal.
Experiment [19] in a line: JC-1 mitochondrial signal, unstimulated MM1S myeloma – cell-based, JC-1 fluorescence, 24 h, 100 nL compound, profiling panel (AID 1170). Also: test concentration not given here. Conditions: MM1S mitochondrial potential, higher = more signal.
Experiment [20] in a line: resazurin metabolic signal in A549 cells – cell-based, resazurin fluorescence, 24 h, PK04 Diversity Set, profiling panel (AID 1171). Also: test concentration not given here. The note with it: A549 viability, higher = more signal, called active from +8 up or from −8 down. Background: Resazurin is reduced to fluorescent resorufin, in cell work by metabolically active cells.

Activity calls are given as the source filed them.

Chain of NADPH oxidase 5 (Homo sapiens) (Q96PH1 whole entry, looked up): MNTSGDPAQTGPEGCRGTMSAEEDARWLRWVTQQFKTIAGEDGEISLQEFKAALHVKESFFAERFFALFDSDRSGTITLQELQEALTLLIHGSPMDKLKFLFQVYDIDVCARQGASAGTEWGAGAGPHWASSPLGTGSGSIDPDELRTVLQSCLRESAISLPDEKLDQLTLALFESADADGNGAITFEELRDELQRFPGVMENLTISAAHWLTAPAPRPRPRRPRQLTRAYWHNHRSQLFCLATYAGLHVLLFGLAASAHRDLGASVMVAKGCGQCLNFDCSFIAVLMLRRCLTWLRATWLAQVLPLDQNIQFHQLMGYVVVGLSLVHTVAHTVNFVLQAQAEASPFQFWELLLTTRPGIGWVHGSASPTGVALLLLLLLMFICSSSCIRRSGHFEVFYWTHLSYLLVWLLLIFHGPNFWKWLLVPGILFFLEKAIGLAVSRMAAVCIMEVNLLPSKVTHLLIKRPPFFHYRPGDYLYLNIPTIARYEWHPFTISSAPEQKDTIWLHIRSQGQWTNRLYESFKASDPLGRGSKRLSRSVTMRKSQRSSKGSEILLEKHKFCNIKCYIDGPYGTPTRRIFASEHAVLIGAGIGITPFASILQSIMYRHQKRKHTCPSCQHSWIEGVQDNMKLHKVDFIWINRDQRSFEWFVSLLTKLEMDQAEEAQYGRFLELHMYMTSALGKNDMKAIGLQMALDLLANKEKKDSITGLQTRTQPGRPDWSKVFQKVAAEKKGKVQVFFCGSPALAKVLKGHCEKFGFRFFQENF
Chain of NADPH oxidase 4 (Homo sapiens) (Q9NPH5 whole entry, looked up): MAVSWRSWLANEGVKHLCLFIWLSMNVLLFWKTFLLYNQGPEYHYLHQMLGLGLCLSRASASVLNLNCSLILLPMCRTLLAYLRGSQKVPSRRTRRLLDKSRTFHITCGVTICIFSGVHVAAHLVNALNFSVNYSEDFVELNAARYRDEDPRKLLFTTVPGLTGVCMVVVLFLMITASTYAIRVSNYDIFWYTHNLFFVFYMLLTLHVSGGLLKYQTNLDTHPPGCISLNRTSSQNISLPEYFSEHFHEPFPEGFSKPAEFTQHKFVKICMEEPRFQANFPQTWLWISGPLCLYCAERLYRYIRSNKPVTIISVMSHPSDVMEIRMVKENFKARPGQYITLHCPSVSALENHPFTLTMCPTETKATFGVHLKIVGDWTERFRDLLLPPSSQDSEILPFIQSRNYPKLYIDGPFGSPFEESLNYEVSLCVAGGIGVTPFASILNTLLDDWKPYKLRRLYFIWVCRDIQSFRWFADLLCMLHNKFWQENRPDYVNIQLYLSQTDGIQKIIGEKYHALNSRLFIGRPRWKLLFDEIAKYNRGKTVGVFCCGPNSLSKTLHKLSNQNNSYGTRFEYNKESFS
Chain of NADPH oxidase 2 (Homo sapiens) (P04839 whole entry, looked up): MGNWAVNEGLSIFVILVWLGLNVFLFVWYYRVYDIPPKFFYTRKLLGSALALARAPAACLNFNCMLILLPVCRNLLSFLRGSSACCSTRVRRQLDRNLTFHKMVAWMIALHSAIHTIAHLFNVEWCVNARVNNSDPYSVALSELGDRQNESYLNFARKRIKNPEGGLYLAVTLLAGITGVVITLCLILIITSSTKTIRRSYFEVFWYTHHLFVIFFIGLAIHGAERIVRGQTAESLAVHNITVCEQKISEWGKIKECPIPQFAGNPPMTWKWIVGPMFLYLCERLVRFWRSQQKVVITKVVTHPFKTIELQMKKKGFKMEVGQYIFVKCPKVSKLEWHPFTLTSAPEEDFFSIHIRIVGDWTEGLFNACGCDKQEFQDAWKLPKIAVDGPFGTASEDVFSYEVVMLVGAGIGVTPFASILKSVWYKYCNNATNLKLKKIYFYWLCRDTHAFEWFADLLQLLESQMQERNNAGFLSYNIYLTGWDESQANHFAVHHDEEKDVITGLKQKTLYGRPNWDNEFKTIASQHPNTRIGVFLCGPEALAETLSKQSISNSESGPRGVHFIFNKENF

For `CC(CCC(=O)OC[C@H]1O[C@H](C#Cc2ccccc2)C=C[C@@H]1Oc1ccc(C)cc1)=NO[C@H](C)c1cn([C@H](CO)Cc2ccccc2)nn1`, the z-score in [1] was -0.757 (inactive); in [3], 14.6 (active); in experiment [4] it was 2.79 (inactive); in experiment [5], 1.47 (inactive); in [6], 1 (inactive); in experiment [7] it was -1.01. Moreover, the z-score in [8] is -1.26 (inactive); in experiment [9] it was 0.432 (inactive); in experiment [10], 0.32; in experiment [11], 0.122; in experiment [12] it was -0.643; in experiment [13] it was -0.34. Besides, the z-score was -3.06 in experiment [14]; -3.97 in experiment [15]; 0.0151 in [16]; -1.08 (inactive) in experiment [17]; -0.712 in experiment [18]; -0.547 in [19]. The z-score in experiment [20] was 0.804 (inactive). Moreover, the composite z-score in [2] was -0.243.

With `CC(C)=CCCC(C)=CCON=C1C[C@@H](O)[C@@H](O)[C@@H]2[C@@H]3C(=O)N(c4ccc(F)cc4F)C(=O)[C@@H]3CC[C@@H]12`, the z-score in experiment [1] is 0.217 (inactive); in experiment [3], 4.44 (inactive); in [4], 1.21 (inactive); in experiment [5] it was 2.06 (inactive); in experiment [6], 1.07 (inactive); in [7], -0.718. Moreover, the z-score was -0.333 (inactive) in experiment [8]; -0.0951 (inactive) in [9]; 0.0854 in [10]; -1.34 in [11]; 0.425 in experiment [12]; -0.354 in experiment [13]. Also, the z-score in experiment [14] was -0.586; in [15], -1.47; in [16], 0.208; in experiment [17] it was -1.28 (inactive); in experiment [18], -0.163; in experiment [19], -0.356. Further, the z-score in experiment [20] is -0.179 (inactive). This molecule showed a composite z-score in experiment [2] of 0.0999.

With `CO[C@H]1COC(=O)CC=C[C@H](C)COC(=O)[C@@H](C)NC(=O)CC=C[C@@H]1C`, the z-score was -0.447 (inactive) in experiment [1]; -0.499 (inactive) in [3]; -1.13 (inactive) in experiment [4]; 0.475 (inactive) in experiment [5]; -2.08 (inactive) in experiment [6]; 1.27 in [7]. Also, the z-score was 0.157 (inactive) in experiment [8]; 0.148 (inactive) in [9]; -0.0359 in experiment [10]; -0.752 in experiment [11]; 0.197 in experiment [12]; -1.46 in experiment [13]. Also, the z-score in [14] was 0.735; in experiment [15], -1.5; in experiment [16], 0.187; in [17], -0.546 (inactive); in experiment [18] it was -0.111; in experiment [19], -0.609. Further, the z-score in experiment [20] is 0.0702 (inactive). Also, in experiment [2], the composite z-score stood at 0.0669.

Take `CC[C@@H](c1ccccc1)n1c(=O)n2n(c1=O)[C@H]1[C@H](O)[C@@H]3O[C@@H]3C(=O)[C@H]1CC2`: the z-score in experiment [1] was 0.289 (inactive); in experiment [3], -0.48 (inactive); in [4], -0.38 (inactive); in experiment [5], -0.0399 (inactive); in [6], -0.139 (inactive); in [7], -0.126. Besides, the z-score in [8] is -6.29 (inactive); in experiment [9], -0.0502 (inactive); in experiment [10], 0.324; in experiment [11], -0.0457; in [12] it was 1.16; in [13], -0.481. Further, the z-score was -3.07 in [14]; -2.84 in experiment [15]; -0.914 in [16]; -0.491 (inactive) in experiment [17]; -0.924 in experiment [18]; -1.72 in [19]. In addition, in experiment [20], the z-score is -0.565 (inactive). The molecule further showed a composite z-score in [2] of -0.101.

Consider `O=C1C[C@@H](O)[C@@H](O)[C@@H]2[C@@H]3C(=O)N(Cc4ccc5c(c4)OCO5)C(=O)[C@@H]3CC[C@H]12`, for which the z-score is -0.116 (inactive) in experiment [1]; 1.52 (inactive) in experiment [3]; 0.14 (inactive) in experiment [4]; -0.582 (inactive) in [5]; 0.207 (inactive) in experiment [6]; -0.196 in experiment [7]. For the same molecule, the z-score in experiment [8] was -0.148 (inactive); in experiment [9], 0.314 (inactive); in experiment [10], -0.36; in experiment [11], 0.474; in experiment [12], 1.46; in experiment [13] it was 0.517. Further, the z-score in experiment [14] is 0.0737; in experiment [15], -0.0121; in experiment [16], -0.0331; in experiment [17] it was -0.221 (inactive); in [18] it was 0.522; in experiment [19] it was 1.37. The z-score in experiment [20] was -0.0495 (inactive). In experiment [2], this molecule showed a composite z-score of -0.104.

For `CCCNC(=O)OC[C@H]1O[C@H](c2ccccc2)C=C[C@@H]1Oc1ccc(OC)cc1`, the z-score in [1] is 0.604 (inactive); in [3], 0.906 (inactive); in [4], 0.141 (inactive); in [5] it was -0.353 (inactive); in [6] it was 0.0261 (inactive); in experiment [7] it was 0.136. The z-score in experiment [8] is 1.35 (inactive); in experiment [9], -0.438 (inactive); in experiment [10], -1.9; in experiment [11] it was -0.365; in [12], 0.125; in [13], -0.138. For the same molecule, the z-score in experiment [14] is -0.543; in experiment [15], -0.0859; in experiment [16], -0.362; in experiment [17], -0.307 (inactive); in [18], -0.215; in [19], 0.0375. The z-score in [20] is -0.745 (inactive). Further, the composite z-score in experiment [2] was -0.092.
